Inconclusive results are not listed. A call without a number means that no potency is given here. Calls of active or inactive are those of the source. Calls come from the whole dose curve; as a rule, active = well fitted activation curve with a large enough effect in the repeat runs; inconclusive = weak or mixed curves, or effect the other way; inactive = no such curve, though single readings can be large or run the other way.
Assay: qHTS assay to identify small molecule agonists of the estrogen related receptor signaling pathway with the pleiotropic PPARgamma coactivator (PGC) from Tox21 10K library (AID 1224842); note: nearly all actives have a fitted effect of over 15% in size
Conditions: PGC/ERR reporter cell line, luciferase ONE-Glo, 18 h; series mostly up to 92.4 µM
Excerpt: National Center for Advancing Translational Sciences [NCATS] NIH Chemical Genomics Center [NCGC] U.S. Environmental Protection Agency [EPA] National Institutes of Environmental Health Sciences [NIEHS] National Toxicology Program [NTP] Assay overview: Estrogen related receptors (ERRs), the first orphan nuclear receptors discovered, play an important role in the control of cellular energy metabolism. ERRs are required for high-energy production in response to the environmental challenges. The pleiotropic PPARgamma coactivator (PGC) is a major partner of ERR and a key regulator in energy homeostasis. Together they have been implicated in the etiology of metabolic disorders such as Type 2 diabetes and metabolic syndrome. ERR-alpha was also identified as an adverse marker for breast cancer progression; ERR-alpha-positive tumors have a poor prognosis. To screen and to identify environmental compounds that perturb the PGC/ERR signaling pathways could provide valuable information for potential therapeutic or preventive measures in the treatment of metabolic disease. For identifying PGC/ERR agonists, PGC/ERR cell line (provided by NTP) has been used to screen Tox21 10K library.
Assay Protocol Summary: The PGC/ERR cells were dispensed at 2,000 cells/5 ul/well in 1536-well white plates using a Multidrop dispenser. After the assay plates were incubated at a 37 C/5% CO2 incubator for 6 hours, 23 nL of compounds dissolved in DMSO, positive and negative controls or DMSO only was transferred to the assay plate by a pin tool. The plates were incubated at 37 C for 18 hours. 4 ul/well of One-Glo reagent was added into the assay plates using a Flying Reagent Dispenser. After 30-minute incubation at room temperature, the luminescence intensity in the plates was measured using a ViewLux plate reader.
For `CC(=O)OCc1ccc2c(c1)OCO2`, the Potency was “inactive”.
With `CC(=O)OC(C)(C)C1CC=C(C)CC1` (stereo not given) the Potency was “inactive”.
For `N#CCC(=O)O`, the Potency was “inactive”.
With `COc1ccc2cc3[n+](cc2c1OC)CCc1cc2c(cc1-3)OCO2` the Potency was “inactive”.
With `CC(=O)Nc1ccc(CC(=O)O)cc1` the Potency was “inactive”.
With `C=CC(C)(C)C` the Potency was “inactive”.
For `COC(=O)/C=C\C(=O)OC`, the Potency was “inactive”.
In the case of `OB(O)O`, the Potency is reported as “inactive”.
With `O=[N+]([O-])c1cc(C(F)(F)F)ccc1Cl` the Potency was “inactive”.
For `CC(C=O)Cc1ccc(C(C)(C)C)cc1` (stereo not given), the Potency was “inactive”.
For `C[n+]1ccn(CCO)c1`, the Potency was “inactive”.
In the case of `C=C1C[C@]23C[C@@]1(O)CC[C@H]2[C@@]12C=C[C@H](O)[C@@](C)(C(=O)O1)[C@H]2[C@@H]3C(=O)O`, the Potency is reported as “inactive”.
With `CC(C)(CO)CO` the Potency was “inactive”.
In the case of `CCCOCC(C)O` (stereo not given), the Potency is reported as “inactive”.
For `Nc1cccc(C(F)(F)F)c1`, the Potency was “inactive”.
With `OC[C@H]1O[C@@H](Oc2ccc(O)cc2)[C@H](O)[C@@H](O)[C@@H]1O` the Potency was “inactive”.
For `O=[N+]([O-])c1ccccc1C(F)(F)F`, the Potency was “inactive”.
For `CC1=CC(=O)CC(C)(C)C1`, the Potency was “inactive”.
For `CCCCC(CC)COC(=O)c1ccc(C(=O)OCC(CC)CCCC)cc1` (stereo not given), the Potency was “inactive”.
For `NC1CCCCC1N` (stereo not given), the Potency was “inactive”.
With `O=Cc1ccc(CO)o1` the Potency was “inactive”.
For `CC(=O)OCCC(C)C`, the Potency was “inactive”.
With `CCCCCC(C)=O` the Potency was “inactive”.
With `OCCOCCOCCOCCOCCO` the Potency was “inactive”.
In the case of `CCCCCCCCCCCCCC(=O)O`, the Potency is reported as “inactive”.
For `Cc1cc(C)cc(O)c1`, the Potency was “inactive”.
For `c1cnc2c(c1)ccc1cccnc12`, the Potency was “inactive”.
With `Nc1nc(N)c2nc(-c3ccccc3)c(N)nc2n1` the Potency was “inactive”.
In the case of `Cc1cc(C)c(O)c(C)c1`, the Potency is reported as “inactive”.
For `COC(=O)OC`, the Potency was “inactive”.
With `COCN(COC)c1nc(N(COC)COC)nc(N(COC)COC)n1` the Potency was “inactive”.
With `COc1ccccc1[N+](=O)[O-]` the Potency was “inactive”.
For `CC(CN1c2ccccc2Sc2ccccc21)N(C)C` (stereo not given), the Potency was “inactive”.
For `CCCCCCC(=O)O`, the Potency was “inactive”.
With `C1CCCNCC1` the Potency was “inactive”.
With `CC(COCC(C)OC(=O)c1ccccc1)OC(=O)c1ccccc1` (stereo not given) the Potency was “inactive”.
With `O=C(O)Cc1c[nH]c2ccccc12` the Potency was “inactive”.
With `CS(=O)(=O)c1ccc(Cl)cc1` the Potency was “inactive”.
For `CN=C(NC#N)NCCSCc1nc[nH]c1C`, the Potency was “inactive”.
In the case of `O=C(c1ccccc1)c1ccc(O)c(O)c1O`, the Potency is reported as “inactive”.

From PubChem BioAssay (Tox21)
